Inconclusive results are not listed. Unmarked numbers belong to inactive results. Active and inactive are the calls of the source. Calls follow the shape of the dose curve; as a rule, active = well fitted inhibition curve with a large enough effect in the repeat runs; inconclusive = weak or mixed curves; inactive = no such curve, though single readings can be large or run the other way.
Each compound was assayed against Cytochrome P450 3A4 (Homo sapiens) (UniProt P08684) (assay: Cytochrome P450 Family 3 Subfamily A Member 4 (CYP3A4) small molecule antagonists: luciferase reporter qHTS assay (AID 1671201; also: nearly all actives have a fitted effect of over 50% in size)). Conditions: P450-Glo CYP3A4 enzyme, luciferin luminescence, 1 h; series mostly up to 115 µM; activity change, negative = inhibition: at the top concentration.
Description: National Center for Advancing Translational Sciences [NCATS]
U.S. Environmental Protection Agency [EPA]
National Institutes of Environmental Health Sciences [NIEHS]
National Toxicology Program [NTP]
U.S. Food and Drug Administration [FDA]
Cytochrome P450 (CYP) enzymes are membrane-bound hemeproteins that play a key role in metabolism of drugs and xenobiotics. Evaluation of the effect of chemicals on CYP isozymes is useful to minimize the adverse drug reactions and toxicities in drug development process. Tox21 chemicals were tested for their effect on CYP enzyme activities by using P450-Glo (TM) screening systems (Promega Corporation, Madison, WI). These systems provide a luminescent method containing proluciferin substrates and are converted to luciferin products by CYP isozymes. The luciferin products formed are detected with a luciferin detection reagent, and the amount of light produced is proportional to CYP activity. P450-Glo (TM) CYP3A4 screening system (Catalog. No. V9910) was used to detect the compounds that interfere in CYP3A4 activity. The positive control compound used for CYP3A4 assay is ketoconazole (Sigma-Aldrich, St. Louis, MO).
Tox21 Assay Protocol Summary:
Two ul of enzyme-substrate mix was dispensed into medium binding white/solid 1536-well plates (Greiner Bio-One North America Inc., Monroe, NC) using a BioRaptr Flying Reagent Dispenser (FRD, Beckman Coulter, Brea, CA). Compounds dissolved in DMSO and positive control (ketoconazole) were transferred to the assay plates at 23 nl using a Pintool station (Wako, San Diego, CA). The assay plates were incubated at room temperature for 10 min. Then 2 ul of NADPH regeneration solution was added to each well of the assay plates using an FRD and incubated at room temperature for 1 h. The reaction was stopped by adding 4 ul of detection reagent using an FRD and after 20 min incubation at room temperature the luminescence signal was measured using a ViewLux plate reader (Perkin Elmer, Shelton, CT). Data were expressed as relative luminescence units.
% is scaled to controls: 0 for no effect and ±100 for the full control effect; potency is read from the fitted curve at half-maximal effect.

Cytochrome P450 3A4 (Homo sapiens), sequence (P08684 whole entry, looked up): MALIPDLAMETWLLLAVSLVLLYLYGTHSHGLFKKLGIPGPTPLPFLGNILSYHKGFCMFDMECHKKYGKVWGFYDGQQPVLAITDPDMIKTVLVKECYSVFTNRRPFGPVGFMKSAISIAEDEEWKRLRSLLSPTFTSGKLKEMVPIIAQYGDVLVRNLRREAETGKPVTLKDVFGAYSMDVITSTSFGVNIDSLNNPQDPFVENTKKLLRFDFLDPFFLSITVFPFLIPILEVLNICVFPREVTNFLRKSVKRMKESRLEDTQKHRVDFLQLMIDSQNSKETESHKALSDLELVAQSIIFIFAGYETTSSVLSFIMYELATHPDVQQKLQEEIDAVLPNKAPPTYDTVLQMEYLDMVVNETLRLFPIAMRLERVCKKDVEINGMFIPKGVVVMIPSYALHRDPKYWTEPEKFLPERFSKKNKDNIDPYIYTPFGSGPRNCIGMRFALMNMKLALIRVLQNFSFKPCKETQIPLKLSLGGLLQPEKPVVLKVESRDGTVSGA

Row | SMILES | activity change, negative = inhibition | Potency
1 | CC(C)(O)c1ccccc1 | -0.672% | –
2 | CCO[Si](CCCN=C=O)(OCC)OCC | – | 35.6 µM (active)
3 | C/C=C1\C(=O)C[C@H]2[C@@H]3CCC4=CC(=O)CC[C@]4(C)[C@H]3CC[C@]12C | 65.1% [at 52.9 µM] | –
4 | c1ccc2cnncc2c1 | -12.8% | –
5 | NC(=O)c1ncn([C@@H]2O[C@H](CO)[C@@H](O)[C@H]2O)c1O | 11.9% [at 52.9 µM] | –
6 | CC(C)[N+](C)(C)CC(O)COc1cccc2ccccc12 (stereo not given) | 1.67% [at 52.9 µM] | –
7 | CCCCC=O | -12.1% | –
8 | CCc1cc(S(=O)(=O)O)c2cc(C(C)C)cccc1-2 | 2.3% [at 52.9 µM] | –
9 | C=C[Si](OC)(OC)OC | -12.2% | –
10 | O=S(=O)(O)c1ccccc1O | -9.37% | –
11 | OC1OC[C@@H](O)[C@H](O)[C@H]1O (stereo not given in full) | 8.73% | –
12 | COC(=O)c1ccc(C(=O)OC)c(C(=O)OC)c1 | 42.1% | –
13 | O=C(O)c1cccc(C(=O)O)n1 | 50.1% | –
14 | CN(C)N=Nc1ccccc1 | 15.1% | –
15 | CCCCCCCCCCCCCCC | 6.97% | –
16 | Nc1ncnc2c1ncn2Cc1c(F)cccc1Cl | 25.8% [at 52.9 µM] | –
17 | COc1cc(C(=O)N2CCOCC2)cc(OC)c1OC | 10.5% [at 52.9 µM] | –
18 | CCCC(C)CO (stereo not given) | -5.68% | –
19 | CC12CCC(CC1=O)C2(C)C (stereo not given) | 12.7% | –
20 | Cc1ccccc1Br | 2.84% | –

Row | SMILES | activity change, negative = inhibition | Potency
21 | CC(C)COC(=O)c1ccccc1O | -4.32% | –
22 | CCCCCCCCCCC1CO1 (stereo not given) | 4.21% | –
23 | CCN(CC)S(=O)(=O)c1ccc(C(=O)O)cc1 | 12.7% [at 52.9 µM] | –
24 | CC(=O)c1ccc(C)cc1 | 1.24% | –
25 | CCO[Si](C)(OCC)OCC | – | 28.3 µM (active)
26 | CCCCCCCCCCCCCCCCCCOCC(O)CO (stereo not given) | 6.77% [at 52.9 µM] | –
27 | CC(C)N1C(=O)c2ccccc2C1=O | 29.7% | –
28 | Nc1nc(F)nc2c1ncn2[C@@H]1O[C@H](CO)[C@@H](O)[C@@H]1O | -15.7% [at 52.9 µM] | –
29 | C[C@H](O)C(=O)Nc1c(I)c(C(=O)NC(CO)CO)c(I)c(C(=O)NC(CO)CO)c1I | 10.8% [at 52.9 µM] | –
30 | C=C(C)C(=O)NCCCN(C)C | 9.4% | –
31 | COc1ccc(N=[N+]([O-])c2ccc(OC)cc2)cc1 | -7.92% | –
32 | CCCCN(CCO)CCO | 0.436% | –
33 | CC(C)=CC(=O)O | 5.65% | –
34 | Cn1cnc2c(=O)[nH]c(N)nc21 | 3.92% | –
35 | CCCCCCCCCCCCCCCCCC(=O)OCCCCCCCCCCCCCC(C)C | 3.05% | –
36 | COC(=O)CCCCCCCCC(=O)OC | 118% | –
37 | Cc1ccc(N)cc1[N+](=O)[O-] | – | 40.2 µM (active)
38 | O=[N+]([O-])c1ccc(CCO)cc1 | 0.639% | –
39 | CC(C)(C)CC(C)(C)N | -17.4% | –
40 | C=CC(=O)OCCCCCC | 7.05% | –
